A structure can be active in one record and inactive in another. Activity calls are given as the source filed them. A call without a number means that no potency is given here. Unless noted, calls follow the shape of the dose curve; as a rule, active = well fitted curve in the direction sought with a large enough effect in the repeat runs; inconclusive = weak or mixed curves; inactive = no such curve, though single readings can be large; an effect the other way counts as inactive or inconclusive.
Assays:
[1] = qHTS assay to identify small molecule antagonists of the thyroid receptor (TR) signaling pathway - cell viability counter screen (AID 743064); also: nearly all actives have a fitted effect of over 50% in size
Summary of the method: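 Plate GH3.TRE-Luc cells; incubate 4 h at 37 °C; add compound, then T3 to 1 nM final; incubate 23.5 h; add CellTiter-Fluor; incubate 30 min at 37 °C, 5% CO2; read fluorescence.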

[2] = biological target: Estrogen receptor (Homo sapiens) (UniProt P03372); assay: qHTS assay to identify small molecule antagonists of the estrogen receptor alpha (ER-alpha) signaling pathway (AID 743069; active = well fitted curve in the direction sought with a large enough effect in the signal ratio in the repeat runs, not every such curve was filed as active; inconclusive = weak or mixed curves, or effect the other way; inactive = no such curve, though single readings can be large or run the other way; the % refers to the signal ratio; also: potency is read from the fitted curve at half-maximal effect)
Chain of Estrogen receptor (Homo sapiens) (P03372 whole entry, looked up): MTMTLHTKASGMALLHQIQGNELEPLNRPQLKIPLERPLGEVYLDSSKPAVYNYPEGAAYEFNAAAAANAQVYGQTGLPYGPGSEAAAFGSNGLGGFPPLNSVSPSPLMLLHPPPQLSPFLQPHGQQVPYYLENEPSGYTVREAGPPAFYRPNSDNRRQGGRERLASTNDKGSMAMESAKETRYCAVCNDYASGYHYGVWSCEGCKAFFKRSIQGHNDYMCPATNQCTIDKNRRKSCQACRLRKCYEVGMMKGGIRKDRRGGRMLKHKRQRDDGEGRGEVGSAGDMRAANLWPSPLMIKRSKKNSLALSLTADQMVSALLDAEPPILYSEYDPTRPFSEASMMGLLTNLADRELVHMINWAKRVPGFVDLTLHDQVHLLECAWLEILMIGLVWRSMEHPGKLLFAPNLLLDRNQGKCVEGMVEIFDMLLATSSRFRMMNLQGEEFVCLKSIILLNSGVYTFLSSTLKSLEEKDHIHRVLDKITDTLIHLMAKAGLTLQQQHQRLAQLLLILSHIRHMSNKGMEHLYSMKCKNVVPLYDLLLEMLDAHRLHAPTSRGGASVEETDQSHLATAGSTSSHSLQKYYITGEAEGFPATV
Summary of the method: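 Fluorescence intensity from a beta-lactamase FRET substrate served as the read-out. Cells: HEK293 with stably integrated ER-alpha-UAS-bla reporter. Agonist 17beta-estradiol was co-added with compounds; incubation 18 hr at 37C, substrate 2 hr at room temperature.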

[3] = qHTS assay to identify small molecule antagonists of the estrogen receptor alpha (ER-alpha) signaling pathway - cell viability counter screen (AID 743074; calls by dose curve; also: nearly all actives have a fitted effect of over 45% in size)
[4] = biological target: Estrogen receptor (Homo sapiens) (UniProt P03372); assay: qHTS assay to identify small molecule agonists of the estrogen receptor alpha (ER-alpha) signaling pathway (AID 743075; calls by dose curve; also: potency is read from the fitted curve at half-maximal effect)
[5] = biological target: Estrogen receptor (Homo sapiens) (UniProt P03372); assay: qHTS assay to identify small molecule agonists of the estrogen receptor alpha (ER-alpha) signaling pathway using the BG1 cell line (AID 743079); details: BG1Luc4E2 cells, ERE-luciferase agonist, 22 h; activation: at 70.3 µM (top of the series); also: nearly all actives have a fitted effect of over 20% in size; also: potency is read from the fitted curve at half-maximal effect
[6] = qHTS assay to identify small molecule antagonists of the estrogen receptor alpha (ER-alpha) signaling pathway using the BG1 cell line (AID 743080; calls by dose curve;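 also: BG1 cells stimulated with 17beta-estradiol alongside compound; nearly all actives have a fitted effect of over 25% in size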)
Summary of the method: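 Luciferase inhibition measured with ONE-Glo after 30 min at RT in BG1Luc4E2 cells given test compounds and 17beta-estradiol for 21.5 h at 37 C; CellTiter-Fluor viability read in the same wells beforehand.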

[7] = qHTS assay to identify small molecule antagonists of the estrogen receptor alpha (ER-alpha) signaling pathway using the BG1 cell line - cell viability counter screen (AID 743081);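 also: compound given together with 17beta-estradiol as the ER stimulus; nearly all actives have a fitted effect of over 45% in size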
Aromatase (Homo sapiens) = Aromatase (Homo sapiens) (UniProt P11511); assay: qHTS assay to identify aromatase inhibitors (AID 743083); also: nearly all actives have a fitted effect of over 55% in size; also: potency is read from the fitted curve at half-maximal effect
Chain of Aromatase (Homo sapiens) (P11511 whole entry, looked up): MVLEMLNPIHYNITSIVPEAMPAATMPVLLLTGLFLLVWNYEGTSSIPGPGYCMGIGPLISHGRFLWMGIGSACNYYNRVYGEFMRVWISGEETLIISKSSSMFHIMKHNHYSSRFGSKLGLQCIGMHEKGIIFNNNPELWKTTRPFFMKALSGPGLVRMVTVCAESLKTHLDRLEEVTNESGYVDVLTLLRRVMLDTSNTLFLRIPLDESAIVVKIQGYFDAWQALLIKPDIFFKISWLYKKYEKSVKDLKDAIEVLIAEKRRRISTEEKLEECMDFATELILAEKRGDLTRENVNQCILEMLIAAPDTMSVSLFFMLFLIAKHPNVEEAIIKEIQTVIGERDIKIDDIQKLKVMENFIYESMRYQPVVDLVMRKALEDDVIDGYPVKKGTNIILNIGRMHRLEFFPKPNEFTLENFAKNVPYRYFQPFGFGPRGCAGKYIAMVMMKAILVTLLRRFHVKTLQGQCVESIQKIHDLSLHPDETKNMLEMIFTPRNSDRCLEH

[8] = qHTS assay to identify aromatase inhibitors - cell viability counter screen (AID 743084);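 also: cells stimulated with testosterone during compound exposure; nearly all actives have a fitted effect of over 55% in size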
[9] = biological target: Aryl hydrocarbon receptor (Homo sapiens) (UniProt P35869); assay: qHTS assay to identify small molecule that activate the aryl hydrocarbon receptor (AhR) signaling pathway (AID 743085);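 also: HG2L7.5c1 human HepG2 liver cells with stably integrated DRE-driven firefly reporter; nearly all actives have a fitted effect of over 15% in size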
Chain of Aryl hydrocarbon receptor (Homo sapiens) (P35869 whole entry, looked up): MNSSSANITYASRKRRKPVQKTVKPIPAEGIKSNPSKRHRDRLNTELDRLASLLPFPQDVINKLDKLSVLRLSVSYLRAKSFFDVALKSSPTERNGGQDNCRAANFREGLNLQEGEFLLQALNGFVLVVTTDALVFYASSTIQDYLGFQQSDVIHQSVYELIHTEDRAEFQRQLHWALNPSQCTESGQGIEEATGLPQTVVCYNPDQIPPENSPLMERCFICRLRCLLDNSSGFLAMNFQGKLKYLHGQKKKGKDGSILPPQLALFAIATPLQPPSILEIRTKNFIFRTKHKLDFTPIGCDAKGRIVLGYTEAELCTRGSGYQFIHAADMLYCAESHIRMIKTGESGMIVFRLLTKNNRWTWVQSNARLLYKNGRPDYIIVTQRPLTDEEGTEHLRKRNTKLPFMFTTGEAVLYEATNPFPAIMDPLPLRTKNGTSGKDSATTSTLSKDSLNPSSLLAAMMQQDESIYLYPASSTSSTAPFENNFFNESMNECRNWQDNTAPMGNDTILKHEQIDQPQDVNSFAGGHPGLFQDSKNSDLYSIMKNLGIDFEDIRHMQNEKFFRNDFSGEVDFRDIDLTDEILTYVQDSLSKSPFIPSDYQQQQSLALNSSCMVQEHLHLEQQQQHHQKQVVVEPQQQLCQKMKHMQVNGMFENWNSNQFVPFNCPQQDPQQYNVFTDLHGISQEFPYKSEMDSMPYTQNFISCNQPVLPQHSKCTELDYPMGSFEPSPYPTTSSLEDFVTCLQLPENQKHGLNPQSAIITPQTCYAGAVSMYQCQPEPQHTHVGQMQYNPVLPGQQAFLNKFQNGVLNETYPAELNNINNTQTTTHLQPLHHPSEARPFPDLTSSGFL
Summary of the method: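 Steps: seed HepG2-AhR-luc cells; allow 5 h at 37C; pin-transfer test compound or vehicle; incubate 24 h at 37C; add viability dye (30 min, 37C) and read fluorescence; add luciferase substrate (30 min, RT) and read luminescence.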

[10] = qHTS assay to identify small molecule that activate the aryl hydrocarbon receptor (AhR) signaling pathway - cell viability counter screen (AID 743086);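 also: HepG2 liver cells carrying the AhR DRE luciferase reporter; nearly all actives have a fitted effect of over 45% in size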
Summary of the method: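 Cytotoxicity counter screen: CellTiter-Fluor signal (30 min, 37 C) in 4000 HepG2 cells/well carrying the DRE-luciferase reporter, following 24 h compound exposure at 37 C.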

[11] = biological target: Peroxisome proliferator-activated receptor gamma (Homo sapiens) (UniProt P37231); assay: qHTS assay to identify small molecule agonists of the peroxisome proliferator-activated receptor gamma (PPARg) signaling pathway (AID 743094; active = well fitted activation curve with a large enough effect in the signal ratio in the repeat runs, not every such curve was filed as active; inconclusive = weak or mixed curves, or effect the other way; inactive = no such curve, though single readings can be large or run the other way; the % refers to the signal ratio)
Chain of Peroxisome proliferator-activated receptor gamma (Homo sapiens) (P37231 whole entry, looked up): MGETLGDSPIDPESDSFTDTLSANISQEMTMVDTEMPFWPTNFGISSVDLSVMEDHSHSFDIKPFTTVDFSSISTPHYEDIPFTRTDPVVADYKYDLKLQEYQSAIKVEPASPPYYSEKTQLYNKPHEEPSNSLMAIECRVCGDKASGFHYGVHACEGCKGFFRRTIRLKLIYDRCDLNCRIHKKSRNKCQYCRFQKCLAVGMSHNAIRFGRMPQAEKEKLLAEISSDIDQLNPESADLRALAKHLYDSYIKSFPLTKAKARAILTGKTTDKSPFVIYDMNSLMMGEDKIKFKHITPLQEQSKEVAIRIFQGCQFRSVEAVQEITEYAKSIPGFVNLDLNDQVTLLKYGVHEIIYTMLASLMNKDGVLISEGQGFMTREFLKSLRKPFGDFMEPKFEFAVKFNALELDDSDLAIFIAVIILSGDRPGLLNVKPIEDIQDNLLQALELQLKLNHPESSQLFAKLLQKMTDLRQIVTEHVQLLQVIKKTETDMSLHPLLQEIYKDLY
Summary of the method: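 Reporter activation was scored by fluorescence of cleaved LiveBLAzer B/G substrate (1 h, room temperature) in PPARg-bla HEK293H cells previously treated 17 h at 37C with DMSO-dissolved compounds.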

[12] = qHTS assay to identify small molecule phospholipidosis (PLD) inducers (AID 1259344; active = well fitted curve in the direction sought with a large enough effect; inconclusive = small, poorly fitted or top-dose-only effect, or another doubt; inactive = no such curve, though single readings can be large; an effect the other way counts as inactive or inconclusive)
Summary of the method: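 Accumulated phospholipid, stained red by LipidTOX during 24 h compound treatment of HepG2 cells at 37 C, is quantified from images as pit number and intensity, normalised per cell using Hoechst-stained nuclei.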

[13] = qHTS assay to identify small molecule antagonists of the thyroid receptor (TR) signaling pathway (AID 743065); also: nearly all actives have a fitted effect of over 55% in size; also: potency is read from the fitted curve at half-maximal effect
Summary of the method: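 Antagonism measured as loss of luciferase signal in GH3 cells stably carrying a TRE-luciferase reporter, co-treated with compound and T3 (1 nM final) for 23.5 h at 37 C. Viability was read in the same well by CellTiter-Fluor.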

[14] = tested on: thyroid hormone receptor (rat, GH3 cells); assay: qHTS assay to identify small molecule agonists of the thyroid receptor (TR) signaling pathway (AID 743066; calls by dose curve)

| Compound | Potency [1] | Potency [2] | Potency [3] | Potency [4] | Potency [5] | Potency [6] | Potency [7] | Potency (Aromatase (Homo sapiens)) | Potency [8] | Potency [9] | Potency [10] | Potency [11] | Potency [12] | Potency [13] | Potency [14] | PLD induction [12] | activation [5] |
| --- | --- | --- | --- | --- | --- | --- | --- | --- | --- | --- | --- | --- | --- | --- | --- | --- | --- |
| NC[C@@H]1O[C@H](O[C@H]2[C@@H](O)[C@H](O[C@@H]3[C@@H](O)[C@H](N)C[C@H](N)[C@H]3O[C@H]3O[C@H](CO)[C@@H](O)[C@H](O)[C@H]3N)O[C@@H]2CO)[C@H](N)[C@@H](O)[C@@H]1O | inactive | inactive | inactive | inactive | 26.6 µM (active) | inactive | inactive | inactive | inactive | inactive | inactive | inactive | inactive |  |  |  |  |
| COc1cc([C@@H]2c3cc4c(cc3C(O[C@@H]3O[C@@H]5CO[C@@H](C)O[C@H]5[C@H](O)[C@H]3O)C3COC(=O)[C@@H]32)OCO4)cc(OC)c1OP(=O)(O)O (stereo partly drawn) |  | inactive |  | inactive | 11.9 µM (active) and inactive | inactive |  | inactive | inactive |  | inactive | inactive |  | 11.9 µM (active) | inactive | 0.0559% [at 1.53 µM] (inactive) |  |
| CCC(=O)O[C@H]1CC[C@H]2[C@@H]3CCc4cc(O)ccc4[C@H]3CC[C@]12C |  |  | inactive | 0.0013 µM [inconclusive] (active) |  | inactive | inactive | inactive | inactive |  | inactive | inactive | inactive | 26.6 µM (active) |  |  | 52.2% (active) |
| c1cnc2cc3c(cc2n1)[C@@H]1CNC[C@H]3C1 |  | inactive | inactive | inactive | inactive | inactive | inactive | inactive | inactive | inactive | inactive | inactive | inactive | inactive | inactive |  |  |
| COc1ccc(CCNCC(O)COc2cccc(C)c2)cc1OC (stereo not drawn) |  | inactive | inactive | inactive | inactive | inactive | inactive | inactive | inactive | inactive | inactive | inactive | inactive |  | inactive |  |  |
| C[C@H](/C=C/[C@H](C)C(C)(C)O)[C@H]1CC[C@H]2/C(=C/C=C3C[C@@H](O)C[C@H](O)C3)CCC[C@]12C |  | 23.9 µM [inconclusive] (active) |  | inactive |  |  | inactive | inactive | inactive | inactive | inactive | inactive | inactive | 16.8 µM (active) |  |  |  |
| CCCCc1cc2c(=O)c(C(=O)OC)c[nH]c2cc1OCc1ccccc1 |  | inactive | inactive | inactive | inactive |  |  | inactive | inactive | inactive | inactive | inactive | inactive | inactive | inactive |  |  |
| CC1(C)C2CC[C@]3(C)[C@H](C(=O)C=C4[C@@H]5C[C@@](C)(C(=O)O)CC[C@]5(C)CC[C@]43C)[C@@]2(C)CC[C@@H]1O[C@H]1O[C@H](C(=O)O)[C@@H](O)[C@H](O)[C@H]1O[C@@H]1O[C@H](C(=O)O)[C@@H](O)[C@H](O)[C@H]1O (stereo partly drawn) | inactive |  | inactive |  |  |  | inactive | inactive | inactive | inactive | inactive |  |  |  | inactive | 0.435% [at 7.66 µM] (inactive) |  |
| O=S(=O)(O)Oc1ccc(C(c2ccc(OS(=O)(=O)O)cc2)c2ccccn2)cc1 |  | inactive | inactive | inactive | inactive | inactive |  | inactive | inactive |  | inactive | inactive | inactive | inactive | inactive |  |  |
| CCCCOC(=O)C(=O)Nc1cccc(-c2nn[nH]n2)c1 | inactive |  | inactive | inactive | inactive | inactive |  | inactive | inactive | inactive | inactive | inactive | inactive |  |  |  |  |
| CCCCCCC(=O)O[C@H]1CC[C@H]2[C@@H]3CCc4cc(O)ccc4[C@H]3CC[C@]12C |  |  |  | 0.0007 µM [inconclusive] (active) |  |  | inactive | inactive | inactive |  | inactive |  | inactive | 21.1 µM (active) |  |  | 66.1% (active) |
| CCCCCCCCCCCCCCCC(=O)OC[C@@H](NC(=O)C(Cl)Cl)[C@H](O)c1ccc([N+](=O)[O-])cc1 |  | inactive |  |  | inactive | inactive | inactive | inactive | inactive | inactive | inactive | inactive | inactive | inactive | inactive |  |  |
| O=[N+]([O-])c1ccc(Oc2ccc(N=C=S)cc2)cc1 |  | 0.848 µM [inconclusive] (active) | inactive | inactive |  |  |  | 26.6 µM (active) | inactive | inactive | inactive |  | inactive | 29.8 µM (active) | inactive |  |  |
| CC1=C(C(=O)OCCN(Cc2ccccc2)c2ccccc2)C(c2cccc([N+](=O)[O-])c2)C(P2(=O)OCC(C)(C)CO2)=C(C)N1 (stereo not drawn) |  |  | inactive | inactive | inactive | inactive | inactive |  |  | inactive |  |  |  | 13.3 µM (active) | inactive | -1.08% [at 7.66 µM] (inactive) |  |
| CC1(C)S[C@@H]2[C@H](NC(=O)Cc3ccccc3)C(=O)N2[C@H]1C(=O)O | inactive | inactive | inactive | inactive | inactive | inactive | inactive | inactive | inactive | inactive | inactive | inactive | inactive |  |  |  |  |
